Measurements taken from PubChem BioAssay (NCI).
The panel holds about 83,000 compounds, 20% with a hit somewhere; the sample as a whole holds those more often.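 Note: values are percent growth. 100 is the growth of untreated cells, values between 100 and 0 indicate rising inhibition; between -100 and 0 indicates cell death.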 Values without a mark were called inactive. The source made the active and inactive calls. The calls were made as follows: active = growth percent below 10; inactive = the rest.

Experiments:
Experiment in all cases: NCI-60 one-dose screen, 48 h (100 = growth as untreated, 0 = no growth, -100 = all killed)
Conditions in all cases: 10 µM unless noted
NCI-H23 lung = tested on: NCI-H23 lung
NCI-H226 lung = tested on: NCI-H226 lung
NCI-H322M lung = tested on: NCI-H322M lung
HOP-62 NSCLC = tested on: HOP-62 NSCLC
NCI-H460 lung = tested on: NCI-H460 lung
HOP-92 NSCLC = tested on: HOP-92 NSCLC
NCI-H522 lung = tested on: NCI-H522 lung
A549/ATCC NSCLC = tested on: A549/ATCC NSCLC
786-0 renal = tested on: 786-0 renal
COLO 205 colon = tested on: COLO 205 colon
DU-145 prostate = tested on: DU-145 prostate
K-562 leukemia = tested on: K-562 leukemia
MALME-3M melanoma = tested on: MALME-3M melanoma
MDA-MB-231 breast = tested on: MDA-MB-231 breast
RXF 393 renal = tested on: RXF 393 renal
SF-268 CNS = tested on: SF-268 CNS
SF-295 CNS = tested on: SF-295 CNS
SF-539 CNS = tested on: SF-539 CNS
UACC-257 melanoma = tested on: UACC-257 melanoma
M14 melanoma = tested on: M14 melanoma

Compound: COc1cc2nc(-c3ccc(C(F)(F)F)cc3)cc(OCCCN3CCC(O)CC3)c2cc1OC
- growth (NCI-H23 lung): 57.9%
- growth (NCI-H226 lung): -9.29% (active)
- growth (NCI-H322M lung): 61.1%
- growth (HOP-62 NSCLC): 45.3%
- growth (NCI-H460 lung): 16.5%
- growth (HOP-92 NSCLC): 19.9%
- growth (NCI-H522 lung): 10.5%
- growth (A549/ATCC NSCLC): 27.7%
- growth (786-0 renal): 42.7%
- growth (COLO 205 colon): 26.5%
- growth (DU-145 prostate): 28.3%
- growth (K-562 leukemia): 6.21% (active)
- growth (MALME-3M melanoma): 43.9%
- growth (MDA-MB-231 breast): 11.2%
- growth (RXF 393 renal): 42.1%
- growth (SF-268 CNS): 49.9%
- growth (SF-295 CNS): -43.5% (active)
- growth (SF-539 CNS): 45.5%
- growth (UACC-257 melanoma): -8.17% (active)
- growth (M14 melanoma): -55.9% (active)

Compound: CCOC(=O)C1=C(C)NC(C)=C(C(=O)OCC)C1c1cc(Br)c(O)c(OC)c1
- growth (NCI-H23 lung): 34.3%
- growth (NCI-H226 lung): 32.7%
- growth (NCI-H322M lung): 55.3%
- growth (HOP-62 NSCLC): 31.8%
- growth (NCI-H460 lung): 18.7%
- growth (HOP-92 NSCLC): 16.3%
- growth (NCI-H522 lung): -37.5% (active)
- growth (A549/ATCC NSCLC): 33.2%
- growth (786-0 renal): 29.1%
- growth (COLO 205 colon): 104%
- growth (DU-145 prostate): 20.8%
- growth (K-562 leukemia): 25.5%
- growth (MALME-3M melanoma): 33.3%
- growth (MDA-MB-231 breast): 53.7%
- growth (RXF 393 renal): -26.6% (active)
- growth (SF-268 CNS): 54.9%
- growth (SF-295 CNS): 16.2%
- growth (SF-539 CNS): 22.8%
- growth (UACC-257 melanoma): 59.1%
- growth (M14 melanoma): 3.03% (active)

Compound: O=S(=O)(c1ccc(N/N=C\c2ccccc2)cc1)c1ccc(N/N=C/c2ccccc2)cc1
- growth (NCI-H23 lung): 43.6%
- growth (NCI-H226 lung): 83.3%
- growth (NCI-H322M lung): 80%
- growth (HOP-62 NSCLC): 46.6%
- growth (NCI-H460 lung): 40.4%
- growth (HOP-92 NSCLC): 8.56% (active)
- growth (NCI-H522 lung): 60%
- growth (A549/ATCC NSCLC): 60%
- growth (786-0 renal): 83.4%
- growth (COLO 205 colon): 88.9%
- growth (DU-145 prostate): 69%
- growth (K-562 leukemia): 79.9%
- growth (MALME-3M melanoma): 55.4%
- growth (MDA-MB-231 breast): 49.4%
- growth (RXF 393 renal): 72.8%
- growth (SF-268 CNS): 75.1%
- growth (SF-295 CNS): 58.2%
- growth (SF-539 CNS): 65.9%
- growth (UACC-257 melanoma): 80.5%
- growth (M14 melanoma): 76.7%

Compound: COc1cc(C(=O)/C=C/c2c(C)n([O-])c3ccc(Cl)cc3[n+]2=O)cc(OC)c1OC
- growth (NCI-H23 lung): 72%
- growth (NCI-H226 lung): 93.2%
- growth (NCI-H322M lung): 102%
- growth (HOP-62 NSCLC): 82%
- growth (NCI-H460 lung): 83%
- growth (HOP-92 NSCLC): -31.2% (active)
- growth (NCI-H522 lung): -77.3% (active)
- growth (A549/ATCC NSCLC): 81.5%
- growth (786-0 renal): 61.7%
- growth (COLO 205 colon): 36.4%
- growth (DU-145 prostate): 36.3%
- growth (K-562 leukemia): 1.97% (active)
- growth (MALME-3M melanoma): 95.4%
- growth (MDA-MB-231 breast): 81%
- growth (RXF 393 renal): 43.2%
- growth (SF-268 CNS): 65.5%
- growth (SF-295 CNS): 95%
- growth (SF-539 CNS): 73.7%
- growth (UACC-257 melanoma): 81.2%
- growth (M14 melanoma): 80.9%

Compound: CCCC/C(=N\N=C(N)N)c1ccc(F)cc1
- growth (NCI-H23 lung): 34.9%
- growth (NCI-H226 lung): 31.6%
- growth (NCI-H322M lung): 61.5%
- growth (HOP-62 NSCLC): 27.9%
- growth (NCI-H460 lung): 16.2%
- growth (HOP-92 NSCLC): 31.4%
- growth (NCI-H522 lung): 10.2%
- growth (A549/ATCC NSCLC): 31.8%
- growth (786-0 renal): 26.8%
- growth (COLO 205 colon): 8.47% (active)
- growth (DU-145 prostate): 44.1%
- growth (K-562 leukemia): 10.4%
- growth (MALME-3M melanoma): 40.6%
- growth (MDA-MB-231 breast): 59.3%
- growth (RXF 393 renal): -5.71% (active)
- growth (SF-268 CNS): 45.2%
- growth (SF-295 CNS): 18.4%
- growth (SF-539 CNS): 11.7%
- growth (UACC-257 melanoma): 44.1%
- growth (M14 melanoma): 13.7%

Compound: CC(C)Cc1ccc(C(C)C(=O)NCc2c[nH]c3ccc(Cl)cc23)cc1 (stereo not given)
- growth (NCI-H23 lung): 98%
- growth (NCI-H226 lung): 92.3%
- growth (NCI-H322M lung): 99.7%
- growth (HOP-62 NSCLC): 99.7%
- growth (NCI-H460 lung): 99.7%
- growth (HOP-92 NSCLC): 79.8%
- growth (NCI-H522 lung): 87.2%
- growth (A549/ATCC NSCLC): 89%
- growth (786-0 renal): 95.8%
- growth (COLO 205 colon): 107%
- growth (DU-145 prostate): 103%
- growth (K-562 leukemia): 71.3%
- growth (MALME-3M melanoma): 98.8%
- growth (MDA-MB-231 breast): 82.2%
- growth (RXF 393 renal): 87.8%
- growth (SF-268 CNS): 89.3%
- growth (SF-295 CNS): 88.3%
- growth (SF-539 CNS): 100%
- growth (UACC-257 melanoma): 99.4%
- growth (M14 melanoma): 92.4%

Compound: c1ccc2c(-c3c4ccsc4cc4[nH]c5ccccc5c34)c[nH]c2c1
- growth (NCI-H23 lung): 51.6%
- growth (NCI-H226 lung): 67.9%
- growth (NCI-H322M lung): 69.6%
- growth (HOP-62 NSCLC): 39.7%
- growth (NCI-H460 lung): 11.6%
- growth (HOP-92 NSCLC): 63.1%
- growth (NCI-H522 lung): 22.7%
- growth (A549/ATCC NSCLC): 39.2%
- growth (786-0 renal): 27.9%
- growth (COLO 205 colon): 58.4%
- growth (DU-145 prostate): 66.3%
- growth (K-562 leukemia): 16%
- growth (MALME-3M melanoma): 46.7%
- growth (MDA-MB-231 breast): 55%
- growth (RXF 393 renal): 32.2%
- growth (SF-268 CNS): 40.7%
- growth (SF-295 CNS): 26.7%
- growth (SF-539 CNS): 17.9%
- growth (UACC-257 melanoma): 66.9%
- growth (M14 melanoma): 8.79% (active)
